# Values joined by “and” are separate entries in the source; they are usually repeats but may differ in a detail not shown here. Equal entries are not always repeated. Results filed as inconclusive are left out. Entries that show only a call come without a potency. Active and inactive are the calls of the source. The call rests on the fitted dose curve; in most records, active means well fitted cell-killing curve with a large enough effect in the repeat runs; inconclusive means weak or mixed curves, or effect the other way; inactive means flat fitted curve, though single readings scatter.
# Test: cAMP Responsive Elements (CRE) small molecule antagonists, cell-based qHTS assay: qHTS cell viability counter screen (AID 2060913); further: nearly all actives have a fitted effect of over 40% in size
# Conditions: CRE-bla HEK293T viability, CellTiter-Glo luminescence, 5 h; series mostly up to 92.4 µM
# Summary of the method: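 Cytotoxicity read in the same wells as the CRE-bla HEK293T antagonist assay: after 3 h compound with 0.25 uM NKH477 final and 2 h beta-lactamase substrate, CellTiter-Glo luminescence measured.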
# Potency means the concentration at half of the fitted maximal effect.
row,Compound,Potency
1,CCCCc1cc2ccccc2c(OCCN(C)C)n1,inactive
2,Cc1ccc2c(c1)C(=O)c1ccccc1C2=O,inactive
3,COc1ccc(C(=O)/C(Br)=C\C(=O)O)cc1,inactive
4,C=CCCCC,inactive
5,O=S(=O)(c1ccc(OCc2ccccc2)cc1)c1ccccc1O,inactive
6,CCCCC[Si](OCC)(OCC)OCC,inactive
7,CCCCCCOC(=O)NC(=N)c1ccc(NCc2nc3cc(C(=O)N(CCC(=O)OCC)c4ccccn4)ccc3n2C)cc1,26.6 µM (active)
8,CCCCOCCOCCOCCCC,inactive
9,CC1(C)CC(O)CC(C)(C)N1[O],inactive
10,CC(C)=CCCC(C)O (stereo not given),inactive
11,CC(C)(C)C1=CC(=O)C=C(C(C)(C)C)C1=O,inactive
12,O=C(O)[C@H](O)[C@@H](O)[C@H](O[C@@H]1O[C@H](CO)[C@H](O)[C@H](O)[C@H]1O)[C@H](O)CO,inactive
13,O=C(CCCl)NCc1ccccc1,inactive
14,CC(C)(C)CC(C)(C)c1ccc(O)c(-n2nc3ccccc3n2)c1,inactive
15,CCCCCCCCCCCC[N+](C)(C)C,54.3 µM (active) and 61.1 µM (active) and 68.6 µM (active)
16,CCC1NC(=O)c2cc(S(N)(=O)=O)c(Cl)cc2N1 (stereo not given),inactive
17,COC(=O)[C@H]1[C@H]2C[C@@H]3c4[nH]c5cc(OC)ccc5c4CCN3C[C@H]2C[C@@H](OC(=O)/C=C/c2ccc(O)c(OC)c2)[C@@H]1OC,inactive
18,FC(F)(F)C(F)(F)C(F)(F)C(F)(F)C(F)(F)C(F)(F)CCI,inactive
19,COC(C)OC,inactive
20,CCC(O)C(C)(C)C (stereo not given),inactive

row,Compound,Potency
1,O=C(Nc1ccc(S(=O)(=O)N2CCOCC2)cc1)c1cc(Cl)ccc1NS(=O)(=O)c1ccc(Cl)s1,inactive
2,CCc1c(C(=O)NN2CCCCC2)nn(-c2ccc(Cl)cc2Cl)c1-c1ccc(Br)cc1,inactive
3,CCOC(=O)c1cc(=O)c2c(OCC(COc3cccc4oc(C(=O)OCC)cc(=O)c34)OC(=O)[C@@H](N)CCCCN)cccc2o1,inactive
4,O=C(CS(=O)Cc1ccco1)NC/C=C\COc1cc(CN2CCCCC2)ccn1 (stereo not given),inactive
5,Clc1ccc(Sc2cc(Cl)c(Cl)cc2Cl)cc1,inactive
6,CCOCC(O)COc1ccc(NC(=O)CC[S+](C)C)cc1 (stereo not given),inactive
7,CN(Cc1ccc(C(C)(C)C)cc1)Cc1cccc2ccccc12,inactive
8,CC(C)COC(=O)CC(C(=O)OCC(C)C)S(=O)(=O)O (stereo not given),inactive
9,O=C1CCc2ccc(OCCCCN3CCN(c4cccc(Cl)c4Cl)CC3)cc2N1,inactive
10,CN(CC1(C)CCCO1)S(=O)(=O)c1ccc(Cl)c(S(N)(=O)=O)c1 (stereo not given),inactive
11,NNc1nc(-c2ccc([N+](=O)[O-])cc2)cs1,inactive
12,CC(C)(C)c1ccc(OC2CCCCC2O)cc1 (stereo not given),inactive
13,CCCC(=O)O[C@]1(C(=O)CO)CC[C@H]2[C@@H]3CCC4=CC(=O)CC[C@]4(C)[C@H]3[C@@H](O)C[C@@]21C,inactive
14,O=C1C(c2[nH]c3ccc(S(=O)(=O)O)cc3c2O)=Nc2ccc(S(=O)(=O)O)cc21,inactive
15,CCCCN(CCO)CCO,inactive
16,C=C1C(CCl)(CCl)C2(Cl)C(Cl)C(Cl)C1(Cl)C2(Cl)Cl (stereo not given),60.4 µM (active)
17,CC(C)(C)C1CCC(CC2=C(O)c3ccccc3C(=O)C2=O)CC1 (stereo not given),inactive
18,Cc1cc(=O)oc2cc(O[C@@H]3SC[C@@H](O)[C@H](O)[C@H]3O)ccc12,inactive
19,C/C=C\C/C=C/CCCCCCCCOC(C)=O,inactive
20,CCCC[P+](C)(CCCC)CCCC,inactive
